MITF primary: MITF inhibitors, primary screen, biochemical, AlphaScreen, human. AlphaScreen MITF homodimerization, bead proximity signal. inhibition, % at 2.6 µM. 650,000 compounds, 0.91% hits. AID 1259374, 2018; in the data active means inhibition above about 50%
TEAD-YAP inh: TEAD-YAP interaction inhibition, primary screen, TEAD-YAP interaction inhibitor project, luminescence, HEK-TIYL cells; TEAD-Gal4/YAP UAS-luciferase luminescence; inhibition, % at 9.12 µM; 640,000 compounds, 1.4% hits; AID 1259422, 2018; in the data active means inhibition above about 32%
GPR151 ag: activators of human GPR151, primary screen, cell-based, PathHunter beta-arrestin, luminescence | PathHunter beta-arrestin GPR151 cells | activation, % at 11.2 µM | 650,000 compounds, 1% hits | AID 1508602, 2020; in the data active means activation above about 4.9%
Target sequence (Q8TDV0 whole entry, looked up): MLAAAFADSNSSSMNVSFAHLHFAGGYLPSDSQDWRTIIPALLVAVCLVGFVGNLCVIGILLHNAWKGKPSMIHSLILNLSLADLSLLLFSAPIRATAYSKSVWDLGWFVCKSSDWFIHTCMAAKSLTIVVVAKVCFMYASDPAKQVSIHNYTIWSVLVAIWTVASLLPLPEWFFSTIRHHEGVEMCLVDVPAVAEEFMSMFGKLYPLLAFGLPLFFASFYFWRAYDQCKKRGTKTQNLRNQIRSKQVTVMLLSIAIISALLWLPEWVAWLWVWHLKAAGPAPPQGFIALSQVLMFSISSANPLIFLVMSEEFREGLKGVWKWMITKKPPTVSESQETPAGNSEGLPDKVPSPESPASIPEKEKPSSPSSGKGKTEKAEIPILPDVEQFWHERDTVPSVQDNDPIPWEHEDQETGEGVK
FBW7 activator: FBW7 E3 ligase activators, primary screen, biochemical, AlphaScreen, human; AlphaScreen FBW7–phospho-cyclin E peptide binding, activator screen; 650,000 compounds, 0.13% hits; normalized activity (activation), % at 26.1 µM; AID 1259310, 2017; in the data active means normalized activity above about 1.9%;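 further: purified mutant Fbw7 with reduced substrate affinity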
Large screens that a line does not name were inactive; ! = a repeat was not active. Most compounds without a hit are left out; they make up all but 3.5% or so of the library.

CN1C(=O)C(=C/C=C/c2ccco2)C(=O)N(C)C1=S	MITF primary 76.8
COC(=O)C1=C(C)NC2=C(C(=O)CC(c3ccc(OC)cc3)C2)C1c1ccc(OC)c(Br)c1 (stereo unspecified)	none
Cc1ncn(-c2ccc(Nc3ncc4cccc(-c5cn[nH]c5C)c4n3)cc2)n1	TEAD-YAP inh 45
COc1cc2ccccc2cc1C(=O)Nc1ccccc1-c1nc2ccccc2[nH]1	FBW7 activator 2.6
CN(C)c1ccc(/C=N\NC(=O)c2cc(N)ccc2O)cc1	MITF primary 64.2
Cc1ccc(NC(=O)C(CC(N)=O)NC(=O)OCC(C)C)cc1C (stereo unspecified)	none
O=C1NC(=O)N(c2cccc(F)c2)C(=O)/C1=C\C=C\c1ccco1	none
O=C(NCc1cccc(C(F)(F)F)c1)c1cnc(-c2ccc(N3CCOCC3)nc2)s1	none
CC(=O)NC(c1ccc([N+](=O)[O-])cc1)c1ccc2cccnc2c1O (stereo unspecified)	TEAD-YAP inh 84
O=C(Nc1ccc(Oc2ccccc2)cc1)c1cccc(-c2ccc(N3CCOCC3)nc2)n1	none
Cc1ccc(Nc2nc(NCc3ccco3)c3ccccc3n2)cc1	TEAD-YAP inh 46
CSc1ccc2nc(N3CCN(C(=O)CN(C)S(C)(=O)=O)CC3)sc2c1	none
CC(=C/c1ccccc1)/C=N/n1c(-c2ccncc2)n[nH]c1=S	TEAD-YAP inh 39
Cc1cc(C)c2nc(SCC(=O)N3CC(=O)Nc4ccccc43)c(C#N)cc2c1	TEAD-YAP inh 54
COC(=O)/C=C\c1nn(-c2ccccc2)nc1C#N	TEAD-YAP inh 60.0
CCc1c(C)nc2ncnn2c1N1CCCC(C(=O)Nc2nnc(C)s2)C1 (stereo unspecified)	TEAD-YAP inh 48
CN(CC(=O)N1CCc2ccccc21)S(=O)(=O)c1cccc2cnccc12	TEAD-YAP inh 34
CCOC(=O)c1c(NC(=O)CSc2nnc(CNC(=O)c3cccc(F)c3)n2-c2ccc(OCC)cc2)sc2c1CCC2	none
Cc1ccc(OCC(=O)Nc2ccccn2)c(C)c1	TEAD-YAP inh 95.5
CCOc1ccc(/C=N/Nc2ncc(Br)cn2)c(O)c1	none
Cc1ccc(C(=O)c2sc3nc4c(cc3c2N)CCC4)c(C)c1	FBW7 activator 2.0
CN1C(=O)c2ccccc2CC1(C)C	none
COc1ccc(C2CC(=O)C3=C(C2)NC(C)=C(C(=O)OC2CCCCC2)C3c2cccc([N+](=O)[O-])c2)cc1OC (stereo unspecified)	TEAD-YAP inh 35
OCCNc1nc(N2CCC(N3CCOCC3)CC2)nc2nc[nH]c12	none
Cc1ccc(NC(=O)C2CCN(C(=O)N3CC(C)Oc4ccc(Cl)cc43)CC2)cc1 (stereo unspecified)	none
CCCOc1ccc(OCC(=O)c2[nH]c(C)c(C(C)=O)c2C)cc1	none
COc1ccc(-c2cc(CC(=O)NC3CCCC3)no2)cc1OC	none
COc1cccc(NC(=O)CN2CCN(Cc3nc(-c4ccc(F)cc4)cs3)CC2)c1	TEAD-YAP inh 33
Cc1ccc(CNC(=O)c2c[nH]c3ccc(S(=O)(=O)N4CCN(C)CC4)cc3c2=O)cc1	none
CCOc1ccc2[nH]c(=O)c(CN(Cc3cccs3)C(=O)CC)cc2c1	TEAD-YAP inh 33
COc1ccc(S(=O)(=O)CCC(=O)Nc2nccs2)cc1	none
COc1cc(/C=C2\C(=O)ON=C2C)cc(Br)c1O	MITF primary 81.0
NC(=O)c1ccc(-c2nc(NCCCN3CCCC3=O)c3ncn(-c4ccsc4)c3n2)cc1	TEAD-YAP inh 49
NNc1nncc2ccccc12	TEAD-YAP inh 37!
O=c1c(-c2ccc3c(c2)OCCCO3)coc2cc(O)cc(O)c12	TEAD-YAP inh 66
COc1cccc(CC2(CO)CCCN(Cc3cccc(C(C)=O)c3)C2)c1 (stereo unspecified)	none
COc1ccc(C)cc1S(=O)(=O)N(C)CC(=O)Nc1ccccc1F	none
C=CCc1ccc(OCCNC)c(OC)c1	none
CC1CCCCN1c1ncnc(N)c1[N+](=O)[O-] (stereo unspecified)	TEAD-YAP inh 42
Nc1ccc2oc(-c3ccccc3Cl)nc2c1	TEAD-YAP inh 42
O=C(c1ccc2c(c1)C(=O)N(c1ccccn1)C2=O)N1CCN(c2ccccc2Cl)CC1	none
O=C(CCl)N(Cc1cccs1)C1CCS(=O)(=O)C1 (stereo unspecified)	TEAD-YAP inh 60
NC(=O)c1ccc(-c2nc(NC3CC3)c3ncn(-c4ccsc4)c3n2)cc1	none
CCCc1ccc(C(=O)Nc2nc3ccccc3s2)cc1	TEAD-YAP inh 38.0
O=C(c1ccc2[nH]ncc2c1)N1CC[C@@H](NS(=O)(=O)c2ccc(Br)cc2)C1	none
COc1cc(NC(=O)c2csc(N3CCN(Cc4ccc5c(c4)OCO5)CC3)n2)cc(OC)c1OC	TEAD-YAP inh 41.4
COc1ccc(-c2cnn3c(N4CCCCC4CCO)ccnc23)cc1OC (stereo unspecified)	TEAD-YAP inh 38
COCc1c(C(=O)N/N=C/c2cc(Cl)ccc2O)nnn1-c1nonc1N	TEAD-YAP inh 60.9
c1cc(-n2cnc3c(Nc4ccc5c(c4)OCO5)nc(N4CCC(N5CCOCC5)CC4)nc32)cs1	none
OC[C@@H]1CCCN1c1ccnc2c(-c3ccc4ccccc4c3)cnn12	TEAD-YAP inh 60
c1ccc(-n2cnc3c(NCc4nc5ccccc5[nH]4)nc(Nc4ccc(-n5ccnc5)cc4)nc32)cc1	TEAD-YAP inh 57
O=C(COC(=O)CNS(=O)(=O)/C=C/c1ccccc1)NCCN1C(=O)CSC1=O	none
Nc1nc(NCc2ccccc2)cc(-c2ccc3[nH]ccc3c2)n1	TEAD-YAP inh 34.2
Cc1ccc(S(=O)(=O)N2CCN(Cc3cccc(C)c3)CC2)cc1	none
O=C(Nc1nc2ccc([N+](=O)[O-])cc2s1)c1ccccc1I	none
CC(C)Cc1ccc(C(C)C(=O)O)cc1 (stereo unspecified)	none
CCOC(=O)c1c(NC(=O)c2ccccc2)sc2c1CC(C)CC2 (stereo unspecified)	none
O=C(Nc1cccc(Cl)c1)c1ccc(Cl)c([N+](=O)[O-])c1	TEAD-YAP inh 45
COc1ccccc1N1CCN(C(=O)CSc2nc3ccccc3c(=O)n2CCC(=O)NC2CCCCC2)CC1	TEAD-YAP inh 46
CC(=O)N(C(C)=O)N1C(=O)C(Cc2ccccc2)N2C(=S)NC(C)(C)CC21C (stereo unspecified)	none
O=[N+]([O-])c1ccc(CN2CCCCCC2)s1	none
COc1ccc(-c2nc(=S)c3c([nH]2)Oc2c(C)ncc(CO)c2C3)cc1	none
N#Cc1cc([N+](=O)[O-])ccc1NC(=O)COC(=O)c1ccc(Br)o1	none
CN1CCN(c2ccnc3c(-c4ccccc4Oc4ccccc4)cnn23)CC1	none
COc1ccccc1C(=O)ON1C(=O)c2cccc3cccc(c23)C1=O	none
CC(C)Oc1ccc(C(=O)Nc2nc3ccccc3s2)cc1	TEAD-YAP inh 73.5
CCN(CC)c1ccc(C(=O)O)cc1	none
Cc1cc(N/N=C/c2ccc(O)cc2O)nc(-c2ccccc2O)n1	TEAD-YAP inh 43
